{"source": "PubChem BioAssay (NCATS)", "key": {"[1]": {"experiment": "qHTS for Inhibitors of the Functional Ribonucleoprotein Complex (vRNP) of Lymphocytic Choriomeningitis Arenaviruses (LCMV): Viability assay - alamar blue signal for LCMV Primary Screen (AID 1347085; calls by dose curve; tested in HEK293 reporter line; also: nearly all actives have a fitted effect of over 80% in size; also: potency is read from the fitted curve at half-maximal effect)", "conditions": "alamar blue viability counter-screen, LCMV vRNP screen cells; series mostly up to 57.5 µM"}, "[2]": {"molecular_target": "Nucleoprotein (Lymphocytic choriomeningitis virus (strain Armstrong)) (UniProt P09992)", "sequence (P09992 whole entry, looked up)": "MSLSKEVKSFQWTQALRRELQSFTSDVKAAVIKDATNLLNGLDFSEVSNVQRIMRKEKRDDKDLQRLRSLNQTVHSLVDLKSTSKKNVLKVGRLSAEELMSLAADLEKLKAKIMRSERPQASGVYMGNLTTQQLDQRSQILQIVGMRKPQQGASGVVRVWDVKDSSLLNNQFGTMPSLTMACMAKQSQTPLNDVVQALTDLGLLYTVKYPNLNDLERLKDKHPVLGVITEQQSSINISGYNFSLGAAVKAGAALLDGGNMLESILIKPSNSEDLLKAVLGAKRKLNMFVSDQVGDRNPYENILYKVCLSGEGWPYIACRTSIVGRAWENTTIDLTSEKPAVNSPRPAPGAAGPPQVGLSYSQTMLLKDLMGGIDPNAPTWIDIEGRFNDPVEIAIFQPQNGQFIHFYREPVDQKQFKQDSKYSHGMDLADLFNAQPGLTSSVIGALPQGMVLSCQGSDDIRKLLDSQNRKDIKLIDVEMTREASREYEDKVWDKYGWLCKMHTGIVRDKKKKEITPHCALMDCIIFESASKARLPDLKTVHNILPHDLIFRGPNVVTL", "experiment": "qHTS for Inhibitors of the Functional Ribonucleoprotein Complex (vRNP) of Lymphocytic Choriomeningitis Arenaviruses (LCMV): LCMV Primary Screen - GLuc reporter signal (AID 1347086); also: nearly all actives have a fitted effect of over 70% in size", "conditions": "LCMV minigenome vRNP cell assay, Gaussia luciferase reporter; series mostly up to 57.5 µM"}, "[3]": {"experiment": "qHTS for Inhibitors of the Functional Ribonucleoprotein Complex (vRNP) of Lassa (LASV) Arenavirus: Viability assay - alamar blue signal for LASV Primary Screen (AID 1347083; calls by dose curve; tested in HEK293 reporter line; also: nearly all actives have a fitted effect of over 80% in size; also: potency is read from the fitted curve at half-maximal effect)", "conditions": "cell viability, alamar blue fluorescence (LASV minigenome counter-screen); series mostly up to 57.5 µM"}, "[4]": {"experiment": "qHTS for Inhibitors of the Functional Ribonucleoprotein Complex (vRNP) of Lassa (LASV) Arenavirus: LASV Primary Screen - GLuc reporter signal (AID 1347082; calls by dose curve; tested in HEK293 reporter line; also: nearly all actives have a fitted effect of over 60% in size)", "conditions": "LASV minigenome vRNP, Gaussia luciferase reporter; series mostly up to 57.5 µM"}}, "note": "Inconclusive results are not listed. Entries that show only a call come without a potency. Calls of active or inactive are those of the source. Unless noted, calls follow the shape of the full dose curve."}
{"smiles": "CC(=O)SC[C@@H](Cc1ccccc1)C(=O)NCC(=O)OCc1ccccc1", "values": [{"measurement": "Potency", "setting": "[1]", "result": "inactive"}, {"measurement": "Potency", "setting": "[2]", "result": "inactive"}]}
{"smiles": "CCCCCN=C(N)N/N=C/c1c[nH]c2ccc(OC)cc12", "values": [{"measurement": "Potency", "setting": "[3]", "result": "inactive"}]}
{"smiles": "C[C@@H]1C[C@H]2[C@@H]3CCC4=CC(=O)C=C[C@]4(C)[C@@]3(Cl)[C@@H](O)C[C@]2(C)[C@@]1(OC(=O)c1ccco1)C(=O)CCl", "values": [{"measurement": "Potency", "setting": "[2]", "result": "inactive"}]}
{"smiles": "CCOC(=O)N1CCC(n2c(=O)[nH]c3cc(Cl)ccc32)CC1", "values": [{"measurement": "Potency", "setting": "[3]", "result": "inactive"}, {"measurement": "Potency", "setting": "[1]", "result": "inactive"}]}
{"smiles": "Cc1nc2ccccc2n1Cc1ccc(Cl)cc1", "values": [{"measurement": "Potency", "setting": "[1]", "result": "inactive"}]}
{"smiles": "O[C@@H](COc1cccc2ncccc12)CN1CCN(C2c3ccccc3[C@@H]3[C@H](c4ccccc42)C3(F)F)CC1", "note": "(stereo partly drawn)", "values": [{"measurement": "Potency", "setting": "[3]", "result": "12.2 µM (active)"}]}
{"smiles": "CCCCCCCCCCCCCCCC[n+]1ccccc1", "values": [{"measurement": "Potency", "setting": "[3]", "result": "15.8 µM (active)"}]}
{"smiles": "O=c1[nH]c(=O)n([C@H]2C[C@H](O)[C@@H](CO)O2)cc1C(F)(F)F", "values": [{"measurement": "Potency", "setting": "[4]", "result": "inactive"}, {"measurement": "Potency", "setting": "[1]", "result": "15.8 µM (active)"}, {"measurement": "Potency", "setting": "[2]", "result": "inactive"}]}
{"smiles": "Oc1c(Cl)cc(Cl)c(Cl)c1Cc1c(O)c(Cl)cc(Cl)c1Cl", "values": [{"measurement": "Potency", "setting": "[1]", "result": "inactive"}]}
{"smiles": "O=C(NOCC1CC1)c1ccc(F)c(F)c1Nc1ccc(I)cc1Cl", "values": [{"measurement": "Potency", "setting": "[4]", "result": "inactive"}, {"measurement": "Potency", "setting": "[1]", "result": "inactive"}, {"measurement": "Potency", "setting": "[2]", "result": "inactive"}]}
{"smiles": "COc1cccc2c1C(=O)c1c(O)c3c(c(O)c1C2=O)C[C@@](O)(C(C)=O)C[C@@H]3O[C@H]1C[C@H](N)[C@H](O)[C@H](C)O1", "values": [{"measurement": "Potency", "setting": "[3]", "result": "0.891 µM (active)"}, {"measurement": "Potency", "setting": "[1]", "result": "0.355 µM (active)"}]}
{"smiles": "Cc1cc(C2CCCCC2)n(O)c(=O)c1", "values": [{"measurement": "Potency", "setting": "[2]", "result": "inactive"}]}
{"smiles": "O=C(OCC(O)CO)c1ccccc1Nc1ccnc2cc(Cl)ccc12", "note": "(stereo not drawn)", "values": [{"measurement": "Potency", "setting": "[4]", "result": "inactive"}, {"measurement": "Potency", "setting": "[2]", "result": "inactive"}]}
{"smiles": "CN1CCCC(n2nc(Cc3ccc(Cl)cc3)c3ccccc3c2=O)CC1", "note": "(stereo not drawn)", "values": [{"measurement": "Potency", "setting": "[4]", "result": "inactive"}, {"measurement": "Potency", "setting": "[2]", "result": "inactive"}]}
